# High-throughput results from PubChem.
# Only some compounds are listed: those with a hit (about 1.7% of all), similar ones and a draw of the others.
# E-sel TNF inh: E-selectin induction blockers in HUVEC – imaging, immunofluorescence, high content, primary screen | AID 1246, 2008 | 120,000 tested, 0.71% active | inhibition, % at 2 µM | HUVEC TNFa-induced E-selectin immunofluorescence;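 active means inhibition above the batch mean plus 3 SD, and confirmed as a hit on visual image review, cut at about 43% in these data; inconclusive means passes the inhibition cutoff but fails visual image review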;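 further: 0% = TNF-stimulated DMSO wells and 100% = unstimulated control wells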
# TNFa cytotox: cytotoxicity in TNFa-stimulated HUVEC, primary screen, cytotoxicity control for VCAM1 expression modulator project, imaging, Hoechst nuclei count. HUVEC TNFalpha-stimulated, Hoechst cell count. 93,000 tested, 0.17% active. AID 848, 2007. cell count reduction, % at 2 µM;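 active means cell count reduction exceeding the screen mean by over 5 SD, scaled to untreated wells per plate, cut at about 78% in these data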;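 further: cells counted after 24 h of TNF alpha exposure following the 1 h pretreatment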
# IL1B NFkB inh: inhibitors of IL-1B driven NFkB p65 nuclear import, primary screen, imaging, HUVEC, IL-1B stimulus, high-content imaging; 94,000 tested, 0.43% active; inhibition, % at 2 µM; HUVEC IL-1B NFkB p65 nuclear translocation imaging;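 active means inhibition above about 30% together with a positive call from visual inspection of the well image, limit read from the data; inconclusive means inhibition above a set limit but visual check negative; inactive means inhibition not above a set limit, visual check negative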;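 further: nuclear over cytoplasmic p65 intensity ratio measured by imaging; 0% = IL-1B stimulated DMSO wells and 100% = unstimulated DMSO wells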
# IL1B cytotox: cytotoxicity in IL-1B stimulated HUVEC, primary screen, cytotoxicity control for IL-1B NFkB translocation project, imaging, Hoechst nuclear count, IL-1B stimulus; HUVEC cell count loss; cell count reduction, % at 2 µM; 94,000 tested, 0.41% active;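 active means cell count reduction more than 3 SD above the screen-wide mean, cut at about 70% in these data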;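 further: normalized per plate to untreated control cells as the no-loss baseline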
# IL1B NFkB pot: enhancers of NFkB p65 translocation in HUVEC – imaging, IL-1B stimulus, high-content imaging, primary screen. HUVEC IL-1B NFkB p65 nuclear translocation imaging. 94,000 tested, 0.3% active. activation, % at 2 µM;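 active means activation above 40%, about the mean plus 3 SD, also judged a hit on visual image review; inconclusive means activation above 40% but not a hit on visual review; inactive means activation not above 40% and no visual hit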;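 further: percent activation is computed from the nuclear over cytoplasmic p65 intensity ratio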
# VCAM1 TNFa inh: inhibitors of TNFa-induced VCAM1 expression, primary screen, imaging, HUVEC, TNFa stimulus, immunofluorescence. inhibition, % at 2 µM. AID 802, 2007. 95,000 tested, 0.48% active. HUVEC TNFa-induced VCAM-1 immunofluorescence, high-content imaging;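 active means inhibition above the batch mean plus 3 SD, with images confirmed as a hit by eye, cut at about 37% in these data; inconclusive means inhibition above that limit but hit not confirmed in images; inactive means inhibition not above that limit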;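 further: 0% = TNF-stimulated DMSO wells and 100% = unstimulated control wells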
# * marks the source's active call; other numbers are inactive results; ? = inconclusive; . = not tested or not shown.
SMILES,E-sel TNF inh,TNFa cytotox,IL1B NFkB inh,IL1B cytotox,IL1B NFkB pot,VCAM1 TNFa inh
CCOC(=O)c1c(NC(=O)CN2CCOCC2)sc(C(=O)NC)c1C,-3,0,1,-14,-1,3
COc1ccc(/C(O)=C2/C(=O)C(=O)N(CCN(C)C)C2c2ccc(OC)c(OC)c2)c(C)c1 (stereo not drawn),.,.,39*,8,-39,.
C=CCn1c(SCC(=O)c2ccc(OC)cc2)nnc1C(C)NC(=O)c1cccs1 (stereo not drawn),-10,-15,49*,94*,-49,31
COc1ccc(C(=O)N2CCOC2CNC(=O)C(=O)NCc2ccc(Cl)cc2)cc1 (stereo not drawn),-10,.,.,.,.,.
CC1CC(=O)NN=C1c1ccc(N(C)C)c([N+](=O)[O-])c1 (stereo not drawn),-19,19,-2,-14,2,35
COc1ccc(/C=N/NC(=O)CCc2c(C)n[nH]c2C)cc1O,12,3,-55,-9,55*,-7
O=C(Oc1ccccc1-c1nnco1)c1ccccc1,-14,-14,-4,-17,4,8
Cc1occc1-c1nnc(SCC(=O)N2CCOCC2)n1CCc1ccccc1,.,4,-1,-16,1,-7
CC1=NN(c2ccc(Cl)cc2)C(=O)/C1=C\c1cccn1-c1ccc(S(N)(=O)=O)cc1,0,.,.,.,.,.
Cc1cccc(N2CCN(C(=O)c3ccc(CS(=O)(=O)c4ccccc4C)o3)CC2C)c1 (stereo not drawn),57,48,-48,7,49*,15
CN(c1ccc(C(=O)N2CCCCC2)cc1)S(C)(=O)=O,0,-5,-9,12,9,9
O=C(CN1C(=O)CCSc2ccccc21)Nc1ccc2c(c1)OCCO2,.,8,2,16,-2,10
COc1cccc(-n2nc(C#N)c(Cl)cc2=O)c1,98*,.,.,.,.,.
Cc1cc(=O)oc2cc(OC(=O)CCCCCN3C(=O)c4ccccc4C3=O)ccc12,-15,.,.,.,.,.
COc1ccc(NC(=O)/C(Cl)=C(/Cl)S(=O)Cc2ccccc2)cn1 (stereo not drawn),.,99*,65*,14,-84,88*
Cc1ccc2nc(SCC(=O)Nc3cc(C(F)(F)F)ccc3N3CCOCC3)[nH]c2c1,-23,54,3,34,-3,91*
COc1cccc(/C=N/NC(=O)c2c(-c3ccccc3)noc2C)c1,54*,0,-5,-56,5,6
COC(=O)c1nnn(-c2ccc(Cl)c(Cl)c2)c1C(=O)OC,73*,.,.,.,.,.
CCOc1ccc(CCNc2ccc3nnc(-c4ccccc4)n3n2)cc1OCC,-11,.,.,.,.,.
COCCN1CN(S(=O)(=O)c2ccccc2)c2nc3ccccc3nc21,63*,.,4,24,-4,.
CCOc1ccc(OCC)c(NC(=O)CCCN2C(=S)NC(C)(C)CC2C)c1 (stereo not drawn),26,.,.,.,.,.
C/C(Cl)=C\Cn1c(NCCCn2ccnc2)nc2c1c(=O)n(C)c(=O)n2C,.,89*,-19,17,19,88*
COC(=O)c1ccccc1NC(NC(=O)c1ccco1)C(=O)c1ccc(C)cc1 (stereo not drawn),6,86*,-3,-6,3,62*
CSC(=NC#N)N1CCN(c2ccc(Cl)cc2)CC1,-5,-12,-4,-6,4,14
O=[N+]([O-])c1ccc(Cl)cc1Sc1nc2ccccc2o1,20,2,-4,-23,4,9
SMILES,E-sel TNF inh,TNFa cytotox,IL1B NFkB inh,IL1B cytotox,IL1B NFkB pot,VCAM1 TNFa inh
CCC(=O)Nc1nnc(-c2ccccn2)o1,68*,.,.,.,.,.
CN1CCC(N(C)C(=S)NC(=O)C23CC4CC(CC(C4)C2)C3)CC1,79*,.,.,.,.,.
O=C1CCN(S(=O)(=O)c2ccc(Br)cc2)CCN1,0,.,.,.,.,.
C/C(=N\NC(=O)CC1N=C(Cc2ccccc2)NNC1=O)c1ccc(C)cc1 (stereo not drawn),100*,52,8,-6,-8,15
Cn1cccc1/C=N/n1c(-c2ccccc2)n[nH]c1=S,-21,-18,-8,9,8,-14
Cc1ccc(-n2c(C)cc(C=C(C#N)C#N)c2C)cc1,52*,-13,8,18,-8,10
COC(CNC(=O)c1cccc(-n2c(=S)[nH]c3cc(Cl)ccc3c2=O)c1)OC,-1,.,.,.,.,.
Cc1c(C(=O)O)c(-c2ccccc2)nn1-c1ccccc1,-8,.,6,95*,-6,-37
CCc1ccc(C(=O)Cn2ncc(Cl)c(Cl)c2=O)cc1,0,-13,56*,5,-56,16
COc1cc2[nH]cc(C(=O)NCCc3ccccc3)c(=O)c2cc1OC,18,-3,-5,-6,5,92*
Cc1nn(-c2ccccc2)c2sc(C(=O)O)cc12,97*,.,.,.,.,.
O=C(COC(=O)C1(c2ccccc2F)CCCC1)NC1CCS(=O)(=O)C1 (stereo not drawn),7,1,-12,-10,12,95*
CCOC(=O)N1CCC(NC(=O)c2ccc3c(=O)n4c(nc3c2)CCCC4)CC1,64*,4,-2,-2,2,-2
[O-][n+]1c2c(c3c4non(O)c4ccc31)CCCC2,18,-2,23,88*,-23,-2
O=C(Cc1cccc2ccccc12)Nc1ccc(N2CCOCC2)cc1,-9,.,.,.,.,.
CCN(C(=O)c1cc2ccccc2oc1=O)c1ccccc1,8,10,10,4,-10,14
CC(=O)c1ccc(NC(=O)COc2ccc3c(c2)OCO3)cc1,4,.,.,.,.,.
COc1cc(S(=O)(=O)NC2CCCCC2C)ccc1Cl (stereo not drawn),51*,3,3,-11,-3,19
CC1(C)Cc2c(cnn2-c2ccccc2)-c2c1c1ccccc1n2CC(O)CCl (stereo not drawn),-1,-9,13,91*,-13,14
O=C(Nc1ccc(-c2nc3cccnc3s2)cc1)c1ccco1,4,.,.,.,.,.
Cc1noc(C)c1C(=O)NCCC1=CCCCC1,64*,-32,-3,19,3,-3
CC(=O)Nc1ccc(/C=N/N2CCCCC2)cc1,4,.,.,.,.,.
CCOP(=O)(OCC)C(NC(=O)c1cc([N+](=O)[O-])cc([N+](=O)[O-])c1)C(F)(F)F (stereo not drawn),33,.,.,.,.,.
Cc1ccc(Sc2nc([N+](=O)[O-])nn2C)cc1,19,.,.,.,.,.
CCCN1CCN(CCCNC(=O)c2cc3c(=O)n(C)c4ccccc4c3n2C)CC1,-6,-10,90*,-6,-89,23
CNC(=O)CN(C)S(=O)(=O)c1ccc(F)cc1,-7,-30,-44,13,44*,6
O=C(CSc1nnc(-c2cccnc2)n1CCN1CCCCC1)Nc1cccc(Cl)c1,12,.,.,.,.,.
